From PubChem BioAssay (NCI)
This is part of a sample that, as a whole, favours compounds with a hit. Of some 83,000 tested, about 20% had one in any assay.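 Growth was measured after 48 h exposure to one concentration of compound in 96-well plates. Values under 10 count as active.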 The source made the active and inactive calls.

Legend:
Experiment in all cases: NCI-60 one-dose screen, 48 h (100 = growth as untreated, 0 = no growth, -100 = all killed)
Conditions in all cases: 10 µM
RPMI-8226 leukemia = tested on: RPMI-8226 leukemia
OVCAR-8 ovarian = tested on: OVCAR-8 ovarian
OVCAR-5 ovarian = tested on: OVCAR-5 ovarian
OVCAR-4 ovarian = tested on: OVCAR-4 ovarian
SK-OV-3 ovarian = tested on: SK-OV-3 ovarian
IGROV1 ovarian = tested on: IGROV1 ovarian
OVCAR-3 ovarian = tested on: OVCAR-3 ovarian
HS 578T breast = tested on: HS 578T breast
NCI/ADR-RES ovarian = tested on: NCI/ADR-RES ovarian

Measured: growth

CN1C/C(=C\c2ccc(O)cc2O)c2[o+]c3cc(O)ccc3cc2C1
inactive: RPMI-8226 leukemia 33% | OVCAR-8 ovarian 62.7% | OVCAR-5 ovarian 72.1% | OVCAR-4 ovarian 68.2% | SK-OV-3 ovarian 105% | IGROV1 ovarian 34.8% | HS 578T breast 50.1% | NCI/ADR-RES ovarian 107%
active: OVCAR-3 ovarian -8.86%

CCCCCc1ccc(S(=O)(=O)N(C(C)=O)c2cc(-c3csc(N(C)C(C)=O)n3)ccc2N2CCN(C)CC2)cc1
inactive: OVCAR-8 ovarian 41.2% | OVCAR-5 ovarian 57.6% | OVCAR-4 ovarian 62% | SK-OV-3 ovarian 96% | IGROV1 ovarian 68.2% | OVCAR-3 ovarian 44.7% | HS 578T breast 35.7% | NCI/ADR-RES ovarian 47.9%
active: RPMI-8226 leukemia -24.8%

O=C(Cn1cc(CSc2nnc3oc4ccccc4n23)nn1)Nc1ccc(Br)cc1
inactive: RPMI-8226 leukemia 93.2% | OVCAR-8 ovarian 16% | OVCAR-5 ovarian 91.6% | OVCAR-4 ovarian 87% | SK-OV-3 ovarian 53.8% | IGROV1 ovarian 75% | OVCAR-3 ovarian 87% | HS 578T breast 20.3% | NCI/ADR-RES ovarian 51.3%

O=S(=O)(c1ccc(Cl)cc1)c1nc(-c2ccccc2)oc1S(=O)(=O)c1ccc(Cl)cc1
inactive: RPMI-8226 leukemia 36.3% | OVCAR-8 ovarian 81.5% | OVCAR-5 ovarian 101% | OVCAR-4 ovarian 92.8% | SK-OV-3 ovarian 94% | IGROV1 ovarian 91.7% | OVCAR-3 ovarian 89.1% | HS 578T breast 87.4% | NCI/ADR-RES ovarian 81.2%

O=C(CSc1nnc(-c2ccc3nc(-c4ccc(Cl)cc4)[nH]c3c2)o1)Nc1ccc(Cl)cc1
active: RPMI-8226 leukemia 0.0065% | OVCAR-8 ovarian -17.6% | OVCAR-5 ovarian -10.2% | OVCAR-4 ovarian -46.7% | IGROV1 ovarian -18.8% | OVCAR-3 ovarian -15.4% | HS 578T breast -32.5%
inactive: SK-OV-3 ovarian 21.6% | NCI/ADR-RES ovarian 11.8%

CCN(CC)CCOc1ccc(C(=C(C)c2ccccc2)c2ccc(OCCN(CC)CC)cc2)cc1
active: RPMI-8226 leukemia -35.4% | OVCAR-3 ovarian -7.71% | HS 578T breast -8.15%
inactive: OVCAR-8 ovarian 25.2% | OVCAR-5 ovarian 24.9% | OVCAR-4 ovarian 13.6% | SK-OV-3 ovarian 58% | IGROV1 ovarian 34% | NCI/ADR-RES ovarian 29%

C/C(=C\CC/C=C(\C)CC/C=C(\C)CC[C@@H](O)C(C)(C)O)CC/C=C(\C)CC[C@@H](O)C(C)(C)O
inactive: OVCAR-8 ovarian 47.6% | OVCAR-5 ovarian 56.1% | OVCAR-4 ovarian 42% | SK-OV-3 ovarian 64.4% | IGROV1 ovarian 76.8% | OVCAR-3 ovarian 42.6% | HS 578T breast 39% | NCI/ADR-RES ovarian 30.2%
active: RPMI-8226 leukemia -11.4%

O=C(c1ccc(Cl)cc1)C1[C@H](c2ccccc2Br)[C@@H](c2ccccc2)NC12C(=O)Nc1ccc(Cl)cc12 (some centres not stated)
active: OVCAR-3 ovarian 4.76% | NCI/ADR-RES ovarian -60.1%
inactive: RPMI-8226 leukemia 10.8% | OVCAR-8 ovarian 24.2% | OVCAR-5 ovarian 20.8% | OVCAR-4 ovarian 27% | SK-OV-3 ovarian 42.9% | IGROV1 ovarian 17.7% | HS 578T breast 27.6%

COC(=O)CC1CC1C1Cc2c(nc(N(C)S(C)(=O)=O)nc2C(C)C)-c2ccc(F)cc21 (configuration not stated)
inactive: RPMI-8226 leukemia 46% | OVCAR-8 ovarian 80.6% | OVCAR-5 ovarian 90% | OVCAR-4 ovarian 82.3% | SK-OV-3 ovarian 106% | IGROV1 ovarian 81.4% | OVCAR-3 ovarian 97.5% | HS 578T breast 84.6% | NCI/ADR-RES ovarian 71.8%

Cc1cc2c(c(O)c1Br)-c1ncoc1C(=O)[C@]1(C)CC[C@H](C(C)C)[C@H]21
inactive: OVCAR-8 ovarian 32.6% | OVCAR-5 ovarian 73.2% | OVCAR-4 ovarian 52.4% | SK-OV-3 ovarian 57% | IGROV1 ovarian 52.2% | OVCAR-3 ovarian 18.2% | HS 578T breast 54.7% | NCI/ADR-RES ovarian 27.8%
active: RPMI-8226 leukemia 4.28%

Nc1n[nH]c2cccc(C#Cc3cccc(NC(=O)Nc4cc(C(F)(F)F)cc(C(F)(F)F)c4)c3)c12
active: RPMI-8226 leukemia -16.3% | OVCAR-8 ovarian -5.59% | OVCAR-5 ovarian -46% | OVCAR-4 ovarian -3.45% | SK-OV-3 ovarian -28.9% | IGROV1 ovarian -66% | OVCAR-3 ovarian -20.4% | HS 578T breast -20.5% | NCI/ADR-RES ovarian -48.9%

COC1CC(Cn2cc(COc3ccc4ccc(=O)oc4c3)nn2)C(OCc2ccccc2)C(OCc2ccccc2)C1OCc1ccccc1 (configuration not stated)
inactive: RPMI-8226 leukemia 77.7% | OVCAR-8 ovarian 103% | OVCAR-5 ovarian 111% | OVCAR-4 ovarian 93.4% | SK-OV-3 ovarian 91.9% | IGROV1 ovarian 107% | OVCAR-3 ovarian 125% | HS 578T breast 109% | NCI/ADR-RES ovarian 94.3%

CO[C@H]1CSS[C@@H]1Cn1nc(-c2ccc(Oc3ccccc3)cc2)c2c(N)ncnc21
inactive: RPMI-8226 leukemia 36.4% | OVCAR-8 ovarian 48.2% | OVCAR-5 ovarian 28.5% | OVCAR-4 ovarian 50.2% | IGROV1 ovarian 29.4% | OVCAR-3 ovarian 61.2% | HS 578T breast 28.4% | NCI/ADR-RES ovarian 42.6%
active: SK-OV-3 ovarian -1.28%

COc1ccc(CCN2C(=O)/C(=C/c3csc(C#N)n3)SC2=S)cc1OC
inactive: OVCAR-8 ovarian 69.2% | OVCAR-5 ovarian 116% | OVCAR-4 ovarian 66.3% | SK-OV-3 ovarian 107% | IGROV1 ovarian 90.7% | HS 578T breast 66.3% | NCI/ADR-RES ovarian 93.3%
active: RPMI-8226 leukemia -7.56% | OVCAR-3 ovarian -17.7%

O=c1c2ccccc2nc(COc2ccccc2)n1/N=C/c1ccc(F)cc1
inactive: RPMI-8226 leukemia 71.7% | OVCAR-8 ovarian 94.4% | OVCAR-5 ovarian 94.2% | OVCAR-4 ovarian 76.9% | SK-OV-3 ovarian 114% | IGROV1 ovarian 105% | OVCAR-3 ovarian 114% | HS 578T breast 90.5% | NCI/ADR-RES ovarian 90.8%

COc1ccc2nc(Nc3cccc(NC(=O)c4ccc(CN5CCN(C)CC5)c(C(F)(F)F)c4)c3)ccc2c1
active: RPMI-8226 leukemia -33% | OVCAR-8 ovarian -38.1% | OVCAR-5 ovarian -75% | OVCAR-4 ovarian -27.1% | SK-OV-3 ovarian -48.8% | IGROV1 ovarian -69.8% | OVCAR-3 ovarian -36% | HS 578T breast -23.1% | NCI/ADR-RES ovarian -37.9%

O=C(NCCCCC(c1ccc(F)cc1)c1ccc(F)cc1)NCCCc1cccnc1
inactive: OVCAR-8 ovarian 11.4% | OVCAR-5 ovarian 27.9% | OVCAR-4 ovarian 20.6% | SK-OV-3 ovarian 23.6% | IGROV1 ovarian 31.6% | OVCAR-3 ovarian 26.5% | HS 578T breast 56.4% | NCI/ADR-RES ovarian 12.9%
active: RPMI-8226 leukemia -42.1%

CC1(C)CC[C@]2(C(=O)O)CC[C@]3(C)C(=CC[C@@H]4[C@@]5(C)C/C(=C/c6ccncc6)[C@H](O)C(C)(C)[C@@H]5CC[C@]43C)[C@@H]2C1
inactive: RPMI-8226 leukemia 19% | OVCAR-8 ovarian 44.5% | OVCAR-5 ovarian 67.6% | OVCAR-4 ovarian 42.6% | SK-OV-3 ovarian 65% | IGROV1 ovarian 49.1% | OVCAR-3 ovarian 40.9% | HS 578T breast 52.7% | NCI/ADR-RES ovarian 32.7%

COc1ccc2[nH]c(O)c(N=NC(=O)c3cc(-c4ccc(C)cc4)nc4ccccc34)c2c1
inactive: RPMI-8226 leukemia 76.4% | OVCAR-8 ovarian 88.5% | OVCAR-5 ovarian 119% | OVCAR-4 ovarian 91.8% | SK-OV-3 ovarian 106% | IGROV1 ovarian 102% | OVCAR-3 ovarian 98.3% | HS 578T breast 91% | NCI/ADR-RES ovarian 71.6%

CC1CC(c2ccc(N(C)C)cc2)=NN1c1nc(O)c(C2=c3cc(Br)ccc3=NC2=O)s1 (configuration not stated)
active: NCI/ADR-RES ovarian 7.99%
inactive: RPMI-8226 leukemia 28.1% | OVCAR-8 ovarian 83% | OVCAR-5 ovarian 123% | OVCAR-4 ovarian 94.5% | SK-OV-3 ovarian 91.3% | IGROV1 ovarian 110% | OVCAR-3 ovarian 73.6% | HS 578T breast 70%

CC(=O)Nc1ccc(-n2cnc3cc(-c4ccc(O)cc4)ccc32)cc1C
inactive: RPMI-8226 leukemia 42.7% | OVCAR-8 ovarian 58% | OVCAR-5 ovarian 72.7% | OVCAR-4 ovarian 70.2% | SK-OV-3 ovarian 78.8% | IGROV1 ovarian 80.2% | OVCAR-3 ovarian 80.3% | HS 578T breast 64.6% | NCI/ADR-RES ovarian 29.4%

COc1ccccc1[C@H]1C(C(=O)c2ccc(Cl)cc2)C2(N[C@@H]1c1ccccc1)C(=O)Nc1ccccc12 (some centres not stated)
inactive: OVCAR-4 ovarian 24.8% | SK-OV-3 ovarian 16.9%
active: RPMI-8226 leukemia 5.12% | OVCAR-8 ovarian 4.63% | OVCAR-5 ovarian -24.8% | IGROV1 ovarian -3.06% | OVCAR-3 ovarian -42.7% | HS 578T breast -12.9% | NCI/ADR-RES ovarian -69.7%

COc1ccc([C@H]2C(C(=O)c3ccc(Cl)cc3)C3(N[C@@H]2c2ccccc2)C(=O)Nc2ccc(Br)cc23)cc1 (some centres not stated)
inactive: OVCAR-8 ovarian 14.9% | OVCAR-4 ovarian 17.2% | SK-OV-3 ovarian 22.6%
active: RPMI-8226 leukemia -10.6% | OVCAR-5 ovarian -20% | IGROV1 ovarian 7.23% | OVCAR-3 ovarian -30.8% | HS 578T breast -7.39% | NCI/ADR-RES ovarian -27.2%

O=C1Nc2ccc(Cl)cc2/C1=C/c1ccc(OCc2ccc(Br)cc2F)cc1
inactive: RPMI-8226 leukemia 44.7% | OVCAR-5 ovarian 70.6% | SK-OV-3 ovarian 25.1% | IGROV1 ovarian 39.2% | NCI/ADR-RES ovarian 13.1%
active: OVCAR-8 ovarian 5.33% | OVCAR-4 ovarian -20.5% | OVCAR-3 ovarian 0.51% | HS 578T breast -0.705%

COc1ccc2[nH]c(O)c(N=NC(=O)COc3ccc(NC(=O)Nc4ccc(Cl)cc4)cc3)c2c1
inactive: RPMI-8226 leukemia 32.1% | OVCAR-5 ovarian 48% | SK-OV-3 ovarian 49.6% | IGROV1 ovarian 68.8% | HS 578T breast 22.8% | NCI/ADR-RES ovarian 102%
active: OVCAR-8 ovarian -28.6% | OVCAR-4 ovarian -21.6% | OVCAR-3 ovarian -30.6%

CCCCCc1ccc(S(=O)(=O)Nc2cc(-c3csc(N(C)C(C)=O)n3)ccc2N2CCN(C)CC2)cc1
inactive: OVCAR-8 ovarian 36% | OVCAR-5 ovarian 68% | OVCAR-4 ovarian 11.6% | SK-OV-3 ovarian 21.4% | IGROV1 ovarian 48% | OVCAR-3 ovarian 60.2% | HS 578T breast 28.7% | NCI/ADR-RES ovarian 32.7%
active: RPMI-8226 leukemia -9.26%

Cc1ccc([N+](=O)[O-])c(C(=O)Nc2ccc(-c3ccc4c(c3)NC(=O)/C4=C\c3ccc[nH]3)cc2)c1
inactive: RPMI-8226 leukemia 31.4% | OVCAR-8 ovarian 25.6% | OVCAR-5 ovarian 55% | OVCAR-4 ovarian 34.3% | SK-OV-3 ovarian 109% | IGROV1 ovarian 53.9% | OVCAR-3 ovarian 41.3% | HS 578T breast 67.2% | NCI/ADR-RES ovarian 38%

Cc1ccc(C(=O)NCCCNc2nc(Nc3ccc(N4CCN(C)CC4)cc3)nc3ccsc23)cc1
inactive: RPMI-8226 leukemia 10.1% | OVCAR-8 ovarian 29.2% | OVCAR-5 ovarian 69.1% | OVCAR-4 ovarian 39.6% | SK-OV-3 ovarian 92.9% | IGROV1 ovarian 69.2% | OVCAR-3 ovarian 31% | HS 578T breast 66.9% | NCI/ADR-RES ovarian 46.5%
